Screening results deposited in PubChem by several laboratories.
The list is not random: actives were taken first. Their share in the collection is about 1.5%.
GLD-1 RNA inh: GLD-1/TGE RNA complex disruptors, primary screen, biochemical, fluorescence polarization; purified GLD-1 + fluorescein TGE RNA; inhibition, % at 5.96 µM; 320,000 compounds, 0.44% hits; AID 2280, 2010;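 active = percent inhibition above a per-plate cutoff, the plate mean of test compounds plus 3 SD, cut at about 30% in these data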;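 note: 0% = DMSO wells with GLD-1 and probe and 100% = wells lacking GLD-1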
Target sequence (Q17339 whole entry, looked up): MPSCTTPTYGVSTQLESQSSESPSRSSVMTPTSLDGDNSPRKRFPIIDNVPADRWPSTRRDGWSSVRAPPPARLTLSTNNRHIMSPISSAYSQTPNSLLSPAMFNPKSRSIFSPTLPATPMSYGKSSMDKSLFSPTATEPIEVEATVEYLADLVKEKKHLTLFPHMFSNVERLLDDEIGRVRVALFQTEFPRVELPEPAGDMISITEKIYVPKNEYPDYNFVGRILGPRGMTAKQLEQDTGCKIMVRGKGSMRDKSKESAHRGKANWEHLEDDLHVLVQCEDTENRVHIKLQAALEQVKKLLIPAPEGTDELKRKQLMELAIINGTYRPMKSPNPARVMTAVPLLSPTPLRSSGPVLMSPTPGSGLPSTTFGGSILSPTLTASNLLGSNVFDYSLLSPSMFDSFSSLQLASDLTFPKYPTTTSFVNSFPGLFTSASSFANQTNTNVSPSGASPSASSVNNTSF
EBV gp42 block: Epstein-Barr virus gp42 inhibitors, primary screen, biochemical, uHTS, fluorescence polarization; Glycoprotein 42 (Epstein-Barr virus (strain AG876)), Q1HVG2; Fluorescence polarization binding assay, mP read-out; inhibition, % (tested at 21.74 µM); 220,000 compounds, 0.42% hits; in the data active = inhibition above about 50%
MCL1-BIM inh: inhibitors of MCL1 binding to BIM-BH3, primary screen, biochemical, fluorescence polarization | Induced myeloid leukemia cell differentiation protein Mcl-1 (Homo sapiens), Q07820 | GST-MCL1 / FITC-Bim-BH3 fluorescence polarization | inhibition, % at 10.9 µM | 320,000 compounds, 0.68% hits | AID 2057, 2009;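 active = inhibition above the mean inhibition of all tested compounds plus 3 SD, set per campaign, cut at about 40% in these data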;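 note: 0% = DMSO wells and 100% = unlabeled Bim-BH3 peptide control; higher means more loss of mP so more displacement of Bim peptide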
MEX-5 binding: MEX-5 zinc finger RNA-binding disruptors – biochemical, C. elegans, fluorescence polarization, MLPCN library, primary screen | Zinc finger protein mex-5 (Caenorhabditis elegans), Q9XUB2 | MEX-5/FITC-TCR2 RNA binding; active compounds read low | activity score (negative = inhibition of binding), % at 10 µM | 300,000 compounds, 0.38% hits;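 active = inhibition past about -25% in most replicates, and total fluorescence under double the plate's negative control median, limit read from the data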;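 note: 0% = DMSO and -100% = 5 µM competing unlabeled TCR2 RNA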
E coli Lon inh: inhibitors of E. coli Lon protease, primary screen, biochemical, fluorescence polarization; P0A9M0; purified E. coli Lon protease; inhibition, % at 7.94 µM; 360,000 compounds, 0.42% hits; AID 602123, 2011; in the data active = inhibition above about 13%, passing the limit was not always enough;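 note: 0% = enzyme with probe and DMSO and 100% = no enzyme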
BCLXL inh: inhibitors of human Bcl-xL, primary screen, biochemical, fluorescence polarization, HTS. inhibition, % at 10.9 µM. 320,000 compounds, 0.7% hits. GST-Bcl-xL / FITC-Bim BH3 peptide fluorescence polarization;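 active = inhibition above the mean of all tested compounds plus 3 SD, cutoff set per campaign, cut at about 30% in these data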;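 note: 0% = DMSO wells and 100% = unlabeled Bim-BH3 peptide competitor; inhibitors lower millipolarization by displacing the labeled peptide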
An asterisk follows results filed as active; · = no result given.

SMILES | GLD-1 RNA inh | EBV gp42 block | MCL1-BIM inh | MEX-5 binding | E coli Lon inh | BCLXL inh
C=CCn1c(=O)c(C=Nc2cccnc2Cl)c(O)n(CCCC)c1=O | -23 | -18 | -103 | 0 | -67 | -49
O=C1NC(=S)N(c2ccc(F)cc2)C(=O)/C1=C\c1ccoc1 | · | -33 | · | · | -214 | ·
Oc1cc2c(cc1O)[C@H]1c3ccccc3CN[C@@H]1CC2 | 10 | -4 | 27 | -57* | · | 16
Cc1nc2ccccc2c(=O)n1-c1cccc([N+](=O)[O-])c1 | 4 | · | 0 | 1 | 1 | -2
CN1C(=O)c2ccccc2Sc2ccc(C(=O)N3CCC4(CC3)OCCO4)cc21 | 1 | 2 | 4 | 0 | 1 | 3
O=C1NC(=S)N(Cc2ccco2)C(=O)/C1=C\c1cccs1 | · | 72* | · | · | · | ·
CC[n+]1c(/C=C/C=C/c2ccc(N(C)C)cc2)sc2ccccc21 | -8 | -9 | 0 | -28* | -25 | 0
CCOC(=O)[C@@]1(C#N)C(c2ccc(Cl)c(Cl)c2)[C@H](C(N)=O)N2C=C(C(C)=O)C=C[C@H]21 (stereo partly specified) | 5 | 102* | 0 | -56* | -27 | 11
c1ccc(-c2nnc(C3CC(c4cccnc4)=NO3)o2)cc1 (stereo unspecified) | 4 | 3 | 0 | -2 | 9 | 8
O=[N+]([O-])c1cccc(O)c1 | 3 | · | 0 | · | 5 | 4
CN1C(=O)C(=Cc2ccc(N3CCCCCC3)cc2)C(=O)N(C)C1=O | -1 | 84* | -26 | 0 | -2 | -7
CC(C)[C@]12CC(=O)[C@H](C)[C@H]1C2 | -5 | · | 4 | · | 3 | 4
CCOC(=O)c1cc(CC)sc1/N=C/c1c(O)[nH]c(=S)[nH]c1=O | -28 | -162 | -76 | -29* | -44 | -31
Cc1ccc(N2C(=O)/C(=C/c3ccc(CN(CCC#N)S(C)(=O)=O)o3)C(=O)NC2=S)cc1 | 14 | -33 | 35 | -50* | -35 | 15
COc1ccc(N2C(=O)NC(=O)/C(=C\c3cn(C)c4ccccc34)C2=O)cc1 | -10 | · | 5 | -39* | -98 | 34*
Cc1cccnc1NC1=NCC(C)S1 (stereo unspecified) | -2 | -3 | 3 | -1 | 2 | 6
Cn1cccc1/C=C1\C(=O)NC(=O)N(Cc2ccccc2Cl)C1=O | · | 58* | · | · | -38 | ·
COCCNC(=O)Cn1cc(/C=C2\C(=O)NC(=O)N(c3ccccc3F)C2=O)c2ccccc21 | -15 | · | -21 | -86* | -78 | -11
CCOC(=O)[C@@]1(C#N)[C@@H]2C=CC(C(N)=O)=CN2[C@@H](C(N)=O)[C@@H]1c1cccc(Cl)c1 | 21 | 6 | 27 | -10 | -2 | 38*
COc1ccc(NC(=S)N2Cc3ccccc3-n3nncc3C2)c(OC)c1 | · | · | · | · | -2 | ·
O=C1NC(=O)C(=Cc2ccc(Sc3ccccc3)o2)C(=O)N1 | -4 | -27 | 12 | 0 | -25 | 2
CC(C)C[C@H]1C(=O)N2CCCC2[C@]2(O)O[C@](NC(=O)[C@@H]3C=C4c5cccc6[nH]cc(c56)CC4N(C)C3)(C(C)C)C(=O)N12 (stereo partly specified) | 117* | 97* | 194* | -7 | 62 | 152*
C[C@]12CCC(=O)C=C1C=CC1C2CC[C@]2(C)C(=O)CCC12 (stereo partly specified) | 4 | · | · | · | -17 | ·
O=c1[nH]c(=O)n(-c2ccc(Br)cc2)c(O)c1C=NCCN1CCCCC1 | -18 | -12 | -10 | -40* | -26 | -9
O=C(O)C1CN2CCC1CC2 (stereo unspecified) | 0 | 8 | 11 | 0 | -2 | 33*
COC(=O)Cn1cc(/C=C2\C(=O)NC(=O)N(c3ccc(OC)cc3)C2=O)c2ccccc21 | -14 | · | 0 | -54* | -18 | -4
